# Assay outcomes: PubChem, National Center for Advancing Translational Sciences (NCATS)
# FBPA coupling cs: counter-screen for Giardia aldolase inhibitors: coupling enzyme system | coupling enzyme system counterscreen, AmpLite Red fluorescence | activity change, negative = inhibition, % at 58.2 µM, hits read low | 290,000 tested, 0.67% active | AID 2472; in the data active means activity change below about -30%
#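 Coupling enzymes only (glyceraldehyde-3-phosphate) + compound, at 57.5 uM final, 10 min RT; add substrate/coupling/AmpLite Red mix, 20 min RT; fluorescence ex 525/em 598 nm. Actives flag coupling-system interference.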
# Tau fluor cs: counter-screen for tau fibril formation inhibitors; tau K18 P301L Alexa594 fluorescence, heparin fibrillization; Potency, µM (highest dose often 57.7 µM), for the others: top-dose activity change, negative = decrease; 280,000 tested, 0.93% active; further: potency means the concentration at half of the fitted maximal effect; nearly all actives have a fitted effect of over 55% in size
#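 Human K18 P301L tau (15 uM unlabeled plus 0.24 uM Alexa 594-labeled, final) in 100 mM sodium acetate pH 7 was mixed with compound and 20 uM heparin and incubated 6 hr at 37 C.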
# Tau ThT inhib: blocks human tau fibril formation measured by thioflavin T; P10636; recombinant tau K18 P301L, heparin-induced fibrillization, ThT fluorescence; Potency, µM (doses to about 57.4 µM), for the others: top-dose activity, negative = inhibition, hits mostly inhibitors; 270,000 tested, 2.1% active; further: potency means the concentration at half of the fitted maximal effect; nearly all actives have a fitted effect of over 55% in size
# Target sequence (P10636 561-689 P618L limits assumed): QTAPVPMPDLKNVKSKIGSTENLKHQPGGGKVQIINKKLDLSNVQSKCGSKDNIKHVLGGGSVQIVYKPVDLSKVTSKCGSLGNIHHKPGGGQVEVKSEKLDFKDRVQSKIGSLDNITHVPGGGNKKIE
#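 Fibril formation assay: tau K18 P301L at 15 uM with trace Alexa 594 label, heparin inducer 20 uM, pH 7 sodium acetate buffer, 37 C for 6 hr; endpoint ThT signal.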
# Tau FP inhib: inhibitors of human tau fibril formation | K18 P301L tau heparin fibrillization, Alexa594 FP, 6 h | Potency, µM (titrated, usually from 57.7 µM), inactives show top-dose activity, negative = inhibition, usual class: inhibitors | 280,000 tested, 0.39% active | AID 1468; further: potency means the concentration at half of the fitted maximal effect; nearly all actives have a fitted effect of over 55% in size
#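 Human K18 P301L fragment (15 uM unlabeled plus 0.24 uM Alexa 594-labeled) in 100 mM sodium acetate pH 7 with compound, aggregation induced by 20 uM heparin for 6 hr at 37 C. ThT (30 uM) added for 1 hr, then Alexa 594 FP read.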
# G9a block: inhibitors of human histone lysine methyltransferase G9a. Q96KQ7. G9a H3K9 monomethylation, AlphaScreen, 2 h. Potency, µM (titrated, usually from 102 µM), without a hit: at the highest dose activity, negative = inhibition, hits mostly inhibitors. 350,000 tested, 8.8% active. AID 504332; further: potency means the concentration at half of the fitted maximal effect; nearly all actives have a fitted effect of over 75% in size
# Target sequence (Q96KQ7 913-1193 limits assumed): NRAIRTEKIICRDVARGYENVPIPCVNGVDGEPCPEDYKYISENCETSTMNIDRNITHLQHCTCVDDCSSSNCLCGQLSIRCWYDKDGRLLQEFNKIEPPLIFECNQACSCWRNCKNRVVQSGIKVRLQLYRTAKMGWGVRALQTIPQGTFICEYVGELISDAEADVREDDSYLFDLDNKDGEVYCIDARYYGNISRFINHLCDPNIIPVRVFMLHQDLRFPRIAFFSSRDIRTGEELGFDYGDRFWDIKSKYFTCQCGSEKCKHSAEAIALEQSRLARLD
#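 Methyltransferase reactions run at room temperature for 2 h (20 nM enzyme, 500 nM biotin-H3K9 peptide, 20 uM SAM) after a 15 min compound preincubation; product detected by AlphaScreen beads and anti-H3K9me1 antibody.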
# Sfp inh: blocks B. subtilis Sfp PPTase activity. AID 1490. Potency, µM, for the others: largest response in the series, negative = inhibition, usual class: inhibitors. Biochemical Sfp PPTase activity, qHTS. 310,000 tested, 3.5% active. Q9F4F7;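 further: the enzyme is Sfp with the accession as filed and its product quenches rhodamine fluorescence; potency means the concentration at half of the fitted maximal effect; 0% = enzyme reaction without inhibitor and -100% = no enzyme wells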
#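 Sfp 15 nM + cpd, 15 min RT; start w/ rhodamine-CoA 5 uM, BHQ-2-YbbR 12.5 uM (final); 50 mM Hepes pH 7.6, 10 mM MgCl2, 0.01% NP-40, 0.01% BSA; read 525/598 nm at 0 and 30 min.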
# * = called active by the depositor; ? = inconclusive; nt = no result given; ! = not confirmed by another sample; [ ] = remark or other dose. In the library only some 11% were active in any assay of this set; here they are far more common. Unless noted, the call rests on the fitted dose curve; in most records, active means well fitted curve in the direction sought with a large enough effect; inconclusive means small, poorly fitted or top-dose-only effect, or another doubt; inactive means no such curve, though single readings can be large; an effect the other way counts as inactive or inconclusive. Unless noted, on the % scale 0 is the no-effect control and ±100 the full control effect.
SMILES,FBPA coupling cs,Tau fluor cs,Tau ThT inhib,Tau FP inhib,G9a block,Sfp inh
CN(C)c1ccc(NC(=O)Cc2ccccc2)c2ccccc12,1,nt,nt,nt,-20%,10%
O=C(N/N=C/c1ccncc1)c1cnccn1,1,-9%,-13%,-3%,2%,-6%
O=C(CSc1ccc(-c2ccncc2)nn1)c1ccccc1,-3,-9%,-10%,-10%,25µM*,8%
COc1cccc(NC(=S)NCc2ccc(F)cc2)c1,-3,nt,nt,nt,nt,13%
Cc1ccc(NC(=O)CN2C(=O)N/C(=C/c3ccc4c(c3)OCCO4)C2=O)cc1,1,nt,nt,nt,20%,1%
CCC(C)NC(C(=O)Nc1ccc(Cl)c([N+](=O)[O-])c1)c1ccccc1 (stereo not drawn),-1,-27%,-11%,7%,?,-16%
CC(=O)c1cc(CC(=O)N2CCc3c([nH]c4ccccc34)C2c2ccccn2)cs1 (stereo not drawn),5,-22%,-15%,-6%,?,20µM*
CCOC(=O)N1CCN(C(=O)CCn2c(=S)[nH]c3ccsc3c2=O)CC1,0,-3%,-3%,2%,45µM*,56µM*
OC1(c2cccc(C(F)(F)F)c2)CCN(Cc2nnnn2CCc2ccccc2)CC1,2,-5%,-15%,14%,-13%[59 µM],9%
CCCOc1ccc(C(C(=O)OCCN(CC)CC)c2ccccc2)cc1 (stereo not drawn),2,-10%,-10%,-2%,8.9µM*,-9%
Cc1ccc(-c2nc3ccc([N+](=O)[O-])cc3[nH]2)cc1,-31*,?,?,2%,?,10%
COc1ccc(Cn2c(C(=O)O)c(CNC3CCCCC3)c3ccc(C)cc32)cc1,nt,-7%,-2%,-1%,-25%[59 µM],nt
Cc1cccc(C(=O)NC(=S)NNC(=O)COc2ccc(Cl)cc2)c1,7,-11%,?,-6%,3.2µM*,?
C/C(N)=C(/C#N)C(=O)CSc1nc2ccc(C)cc2[nH]1,0,-2%,-13%,2%,16µM*,1%
Cc1cc(/C=N/n2cnnc2)c(C)n1-c1ccc(OCc2ccc(Cl)cc2)cc1,-5,-29%,?,3%,40µM*,45µM*
CCOc1ccc(OCC)c(S(=O)(=O)N2CCN(c3cccc(C)c3C)CC2)c1,nt,-21%,-9%,-8%,12%[59 µM],nt
C=CCn1c(SCC(=O)NCCCC)nc2scc(-c3ccco3)c2c1=O,1,-11%,?,-12%,-22%[59 µM],20µM*
CCN(CC)S(=O)(=O)c1cc(-c2nnc(Nc3ccc(OC)c(C(N)=O)c3)c3ccccc23)ccc1C,nt,?,?,8%,-4%[59 µM],nt
COc1ccccc1C1CC(c2ccc(Br)cc2)=NN1C(=O)c1cccnc1 (stereo not drawn),3,11%,12%,6%,-48%[59 µM],11%
COc1ccc(C)cc1NC(=O)C1CCCN1S(=O)(=O)c1ccccc1F (stereo not drawn),nt,nt,nt,nt,8.9µM*,nt
Cc1ccc(C(=O)OC[C@H]2O[C@H](Cl)C[C@@H]2OC(=O)c2ccc(C)cc2)cc1,2,-2%,-17%,3%,nt,-7%
Cc1[nH]c2ccccc2c1/C=N/Nc1nc(N2CCCCC2)nc(N2CCCCC2)n1,-11,10µM*[quencher],?,?,?,35%
CN(C)CCOC(C)(c1ccccc1)c1ccccn1 (stereo not drawn),1,-5%,-11%,7%,10µM*!,7%
COc1ccc(S(=O)(=O)NC2CCSc3ccccc32)cc1OC (stereo not drawn),1,nt,nt,nt,50µM*,18%
Cc1cccc(N=Cc2[nH]c3ccc(Br)c(Cl)c3c2O)c1,-33*,-23%,?,2%,10µM*,-18%
CCOC(=O)CSc1nnc(C)n1N,5,9%,5%,2%,?,-25%
Cc1nnc(SCC(=O)Nc2ccc(N3CCOCC3)cc2)o1,1,-2%,-17%,6%,50µM*,5%
